# Measurements reported in PubChem BioAssay.
# Calls of active or inactive are those of the source.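 The calls were made as follows: active = z-score of at least 1.8 in each of two replicates, scored against plate mean and spread of sample wells; inactive = the rest.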
# Test: viability rescue of complex I mutant cybrids, primary screen, cell-based, galactose medium, ATP luminescence (AID 1645843);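 also: positive z means more ATP and so rescue of galactose-driven cybrid death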
# Details: complex I mutant cybrid cells, 72 h, stronger effect = higher value
row,SMILES,z-score
1,Cc1nonc1CN(C)c1ncnc2nc[nH]c12,-0.565 (inactive)
2,COc1ccc(CCNCC(O)COc2cccc(C)c2)cc1OC (stereo not drawn),-0.99 (inactive)
3,CCc1cc(CN2CCN(C)C(CCO)C2)on1 (stereo not drawn),-0.59 (inactive)
4,CCn1ccnc1CN(C)C(=O)c1cc(-c2cnc(N)nc2)nc2cc(C)ccc12,0.64 (inactive)
5,CN(C)CCC=C1c2ccccc2COc2ccc(CC(=O)O)cc21,1.25 (inactive)
6,CC(=O)Nc1cccc(-c2nn(CC(=O)Nc3cnn(C)n3)c3ccccc23)c1,-0.43 (inactive)
7,Cc1nsc(NC(=O)N(C)Cc2cn[nH]c2-c2ccc(F)cc2)n1,-0.49 (inactive)
8,O=C(O)c1ccc(O)cc1O,0.565 (inactive)
9,COc1ccc(OC)c2c1c(C)cc(=O)n2C,-0.615 (inactive)
10,CCc1nc(NC(=O)NC(c2ccccc2)c2ccco2)nn1C (stereo not drawn),1.04 (inactive)
11,Nc1nc(Nc2cccc(Cl)c2)sc1C(=O)c1ccc(F)cc1,-2.28 (inactive)
12,NC1=NC(=O)C(=Cc2ccc(-c3ccc(C(=O)O)cc3)o2)S1,0.485 (inactive)
13,CN1CC2c3ccccc3Oc3ccc(Cl)cc3C2C1 (stereo not drawn),-2.21 (inactive)
14,O=c1ccn2c(n1)OC1C(O)C(CO)OC12 (stereo not drawn),0.87 (inactive)
15,CCCn1ncc(NC(=O)Cn2cc(C)c(-c3cccc(Cl)c3)n2)n1,1.05 (inactive)
16,COc1ccccc1C(=O)N1CCC(n2cc(-c3ccccn3)nn2)CC1,-0.23 (inactive)
17,NC(=O)NC(CCC(=O)O)C(=O)O (stereo not drawn),0.4 (inactive)
18,CCn1ncc(NC(=O)Cn2cc(-c3ncnc4ccsc34)cn2)n1,-0.53 (inactive)
